Each structure is given as a SMILES string.

Results on twelve molecules are retold here after the supplement of paper PMC8047044.

This experiment relates to Neuro-2a. The experiment is described as follows: neurite formation score, plate-normalized to DMSO control mean 5.04 (score (0-8 scale)); higher = more or longer neurites. As to conditions: 1 µM. The procedure: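 Neuro-2a mouse neuroblastoma cells in PLL-coated 96-well plates were pre-treated for 1 h in DMEM(+) with each kinase inhibitor at 1 µM, then switched to serum-free DMEM(-) with inhibitor to induce neurite outgrowth and fixed about 2-3 h later. Three blinded observers scored neurite formation from 0 (no neurites) to 8 (long neurites on almost all cells).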
As to `N#CC(C#N)=Cc1ccc(O)c(O)c1`, the neurite formation score was 4.91. The molecule `CCN1CCN(C(=O)Cc2ccc(Nc3ncc(F)c(Nc4ccc(C(=O)Nc5ccccc5Cl)cc4)n3)cc2)CC1` [Aurora A Inhibitor I] gave a neurite formation score of 3.69. The molecule `Cc1ccccc1-n1c(Cn2cnc3c(N)ncnc32)nc2cccc(C)c2c1=O` yielded a neurite formation score of 5.21. Turning to `COc1ccc(N(C(=O)Oc2c(C)cccc2C)c2ccnc(Nc3ccc(N4CCN(C)CC4)cc3)n2)c(OC)c1`, the neurite formation score stood at 3.88. For the molecule `Cn1cc(C2=C(c3cn(C4CCN(Cc5ccccn5)CC4)c4ccccc34)C(=O)NC2=O)c2ccccc21`, the neurite formation score worked out at 3.91. Under `COC[C@H]1OC(=O)c2coc3c2[C@@]1(C)C1=C(C3=O)[C@@H]2CCC(=O)[C@@]2(C)C[C@H]1OC(C)=O` [Wortmannin] stands 4.63; under `O=c1[nH]c2ccccc2n1C1CCN(Cc2ccc(-c3[nH]c4cc5ncnc5cc4nc3-c3ccccc3)cc2)CC1` [AKT inhibitor VIII], 4.91; under `CC(C)(C)c1cc(C=C(C#N)C#N)cc(C(C)(C)C)c1O` [Tyrphostin 9], 4.96.

Molecule `COc1ccc2c(c[n+](C)c3c4cc5c(cc4ccc23)OCO5)c1OC` [Chelerythrine Chloride] gave a neurite formation score of 4.57. As for `CC(C)(C)c1cc(C=C(C#N)C#N)cc(Br)c1O`, the neurite formation score was 4.24. As for `COc1cc([C@@H]2c3cc4c(cc3[C@H](O)[C@H]3COC(=O)[C@@H]23)OCO4)cc(OC)c1OC`, the neurite formation score came out at 4.24. Turning to `O=c1[nH]c2ccc(Cl)cc2c(N[C@@H]2CN3CCC2CC3)c1-c1nc2ccccc2[nH]1`, the neurite formation score was found to be 5.96.
